# HCV NS3h FP = HCV NS3 helicase inhibitors, primary screen, biochemical, fluorescence polarization, ChemBridge library; Hepatitis C virus NS3 helicase; NS3h Cy5-dT15 DNA binding; inhibition, % at 100 µM; 1.6% of 16,000 active;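 active = inhibition above the average over every tested compound plus 3 SD, cut at about 40% in these data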
# Cy5 interf NS3h = Cy5 fluorescence quenchers or enhancers, artefact control for HCV NS3 helicase inhibitor project, biochemical, ChemBridge library, Cy5 readout | 6% of 16,000 active | AID 720488, 2013 | Cy5-dT15 DNA with NS3h, fluorescence interference; actives lie on both sides; signal over control mean, under 1 quenches | fluorescence interference ratio at 100 µM;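 active = compound fluorescence over control fluorescence at most 0.8, a quencher, or at least a set upper limit, an enhancer; inactive = ratio between 0.8 and the set upper limit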
# HCV NS3h conf = HCV NS3 helicase inhibitors, retest, confirmation, biochemical, fluorescence polarization, ChemBridge library | shares compounds with HCV NS3h FP | NS3h binding to Cy5-dT15 DNA | inhibition, % at 100 µM | 20% of 240 active | AID 720485, 2013;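 active = percent inhibition of 50% or more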
# SSB-DNA FP CB = E. coli SSB-DNA binding inhibitors, counter-screen for HCV NS3 helicase inhibitor project, biochemical, fluorescence polarization, selected ChemBridge compounds | E. coli SSB binding Cy5-dT15 | 40% of 240 active | shares compounds with HCV NS3h FP | AID 720486, 2013 | inhibition, % at 100 µM;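 active = inhibition of at least 50%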;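 note: displacers lower Cy5 polarization so higher inhibition means more SSB displaced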
# Target sequence (P0AGE0 whole entry, looked up): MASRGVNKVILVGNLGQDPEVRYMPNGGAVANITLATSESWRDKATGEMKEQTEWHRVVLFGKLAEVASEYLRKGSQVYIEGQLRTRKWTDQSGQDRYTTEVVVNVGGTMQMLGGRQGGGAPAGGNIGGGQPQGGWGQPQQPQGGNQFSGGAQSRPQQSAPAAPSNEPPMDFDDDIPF
# Cy5 SSB interf = Cy5 fluorescence interference with SSB-bound oligo, artefact control for HCV NS3 helicase inhibitor project, biochemical, E. coli SSB, selected ChemBridge compounds. shares compounds with HCV NS3h FP. Cy5-dT15/E. coli SSB fluorescence interference; actives lie on both sides. fluorescence interference ratio at 100 µM. 8% of 240 active;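 active = fluorescence interference ratio at or above 1.2, signal boosting, or at or below 0.8, signal quenching; inactive = ratio between 0.8 and 1.2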
# Cy5 fluor confirm = Cy5-DNA-NS3h complex fluorescence interference, confirmation, artefact control for HCV NS3 helicase inhibitor project, biochemical, ChemBridge library; Cy5-dT15 DNA/NS3h fluorescence interference counterscreen; fluorescence interference ratio at 100 µM, hits read low; AID 720489, 2013; 44% of 240 active; shares compounds with HCV NS3h FP;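 active = fluorescence interference ratio at or below 0.8 quencher or at or above a set limitenhancer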
# Numbers stand for hits; . = inactive; ! = not confirmed by another sample. In the library only some 6.8% were active in any assay of this set; here they are far more common.
SMILES,HCV NS3h FP,Cy5 interf NS3h,others
O=C(Nc1ccc(Br)cc1C(=O)c1ccccc1)c1ccc(F)cc1,.,.,
CN1C(=O)C(=Cc2ccc(-c3cccc(C(=O)O)c3)o2)C(=O)N(C)C1=O,.,.,
COc1ccc(N2C(=O)CC(=O)NC2=S)cc1,.,.,
CCOP(=O)(OCC)C(NC(=O)c1ccc(Cl)cc1)C(Cl)(Cl)Cl (stereo unspecified),.,.,
O=C(Nc1ccc(Cl)cc1C(=O)c1ccccc1)c1ccncc1,.,.,
O=C1NC(=S)NC(=O)C1CCCC=C(Cl)Cl,.,.,HCV NS3h conf=.;SSB-DNA FP CB=.;Cy5 SSB interf=.;Cy5 fluor confirm=.
O=[N+]([O-])c1ccc(NCCOc2cccc3ccccc23)c2ncccc12,.,0.75,
Cc1ccc(C(=O)C(C)(C)NO)cc1,.,.,
Cc1cc(C=C2C(=O)NC(=O)NC2=O)c(C)n1C,.,.,
C=C(C)COc1cc(C)cc2oc(=O)c3c(c12)CCC3,.,.,
COc1ccc(C(c2c(O)c3ccccc3oc2=O)c2c(O)c3ccccc3oc2=O)cc1COc1ccccn1,.,.,
CN(C)CCC(=O)c1ccc(Cl)c(Cl)c1,.,.,
CCCCOC(=O)COc1cc(C)cc2oc(=O)c3c(c12)CCC3,54,.,HCV NS3h conf=.;SSB-DNA FP CB=.;Cy5 SSB interf=.;Cy5 fluor confirm=.
CCN1C(=O)C(=Cc2ccc(N(CC)CC)cc2)C(=O)N(CC)C1=S,55,2,HCV NS3h conf=.;SSB-DNA FP CB=.;Cy5 SSB interf=.;Cy5 fluor confirm=1.4
O=[N+]([O-])c1ccc(N2CCCC2)c(F)c1Br,.,.,
COc1ccc(CN2CCN(C(=O)COc3ccc(Cl)cc3)CC2)cc1OCc1ccccc1,.,.,
CC(C)Oc1ccc(Br)cc1C=C1C(=O)NC(=O)NC1=O,.,.,
Cc1ccc(N2C(=O)NC(=O)/C(=C/c3ccc(-c4cccc(C(=O)O)c4)o3)C2=O)cc1,50,.,HCV NS3h conf=89;SSB-DNA FP CB=70;Cy5 SSB interf=.;Cy5 fluor confirm=.
O=C1NC(=O)N(c2ccccc2)C(=O)/C1=C\c1ccc(-c2ccc(C(=O)O)cc2)o1,83,.,HCV NS3h conf=91;SSB-DNA FP CB=94;Cy5 SSB interf=.;Cy5 fluor confirm=0.76
O=C(Nc1ccc(Cl)cc1C(=O)c1ccccc1)c1cncc(Br)c1,.,.,
CC(Nc1ccc([N+](=O)[O-])c2cccnc12)c1ccc(Br)cc1 (stereo unspecified),.,0.68,
CC(C)COP(C)(=S)/C(C#N)=C(\OC(=O)c1ccccc1)c1ccccc1 (stereo unspecified),.,.,
Cc1ccc(C)n1-c1ccc(N2CCNCC2)c([N+](=O)[O-])c1,.,0.32,
O=[N+]([O-])c1ccc(N2CCNCC2)cc1NCCc1ccccc1,.,0.78,
COc1ccc(C=C2C(=O)NC(=S)NC2=O)c(OC)c1,.,0.78,
SMILES,HCV NS3h FP,Cy5 interf NS3h,others
O=C1NC(=S)NC(=O)C1=Cc1ccc(-c2cc(Cl)c([N+](=O)[O-])cc2Cl)o1,.,.,
O=C1NC(=S)N(c2ccc(Br)cc2)C(=O)/C1=C/c1ccc(-c2ccc(C(=O)O)cc2)o1,.,.,
Cc1cc(OCC(N)=O)c2c3c(c(=O)oc2c1)CCC3,.,.,
Oc1ccc(Br)cc1CN1CCN(Cc2ccc(Cl)cc2)CC1,.,.,
COC(=O)c1[nH]cnc1C(=O)Nc1ccc(Cl)cc1C(=O)c1ccccc1,.,0.72!,
COC(=O)c1ccc(-c2ccc(C=C3C(=O)NC(=S)NC3=O)o2)cc1,.,.,
Oc1ccc(Br)cc1CN1CCN(Cc2cccc(Cl)c2)CC1,.,.,
Nc1ccc(Br)cc1C(=O)c1ccc(Cl)cc1Cl,.,.,
COc1ccc2[nH]cc(CCN)c2c1,.,0.76,
Cc1ccc(N2C(=O)NC(=O)/C(=C\C=C\c3ccccc3)C2=O)cc1,.,.,
O=c1oc2ccccc2c2c1C(c1ccc(Cl)cc1)c1c(c3ccccc3oc1=O)O2,.,.,
